Assay outcomes deposited in PubChem by several laboratories.
Yp Topo-I inh – Y. pestis Topo-I inhibition via cleavage products; Y. pestis Topo-I cleavage product accumulation, plate reader; activity, % at 10 µM; 360,000 tested, 0.064% active; AID 504884; in the data active = activity above about 50%, passing the limit was not always enough
FBA Mtb inh – inhibits M. tuberculosis FBA enzyme. P9WQA3. purified M. tuberculosis FBA, fluorescence read-out. inhibition, % at 1 µM. 360,000 tested, 2.3% active. AID 588726; in the data active = inhibition above about 27%
Target sequence (P9WQA3 whole entry, looked up): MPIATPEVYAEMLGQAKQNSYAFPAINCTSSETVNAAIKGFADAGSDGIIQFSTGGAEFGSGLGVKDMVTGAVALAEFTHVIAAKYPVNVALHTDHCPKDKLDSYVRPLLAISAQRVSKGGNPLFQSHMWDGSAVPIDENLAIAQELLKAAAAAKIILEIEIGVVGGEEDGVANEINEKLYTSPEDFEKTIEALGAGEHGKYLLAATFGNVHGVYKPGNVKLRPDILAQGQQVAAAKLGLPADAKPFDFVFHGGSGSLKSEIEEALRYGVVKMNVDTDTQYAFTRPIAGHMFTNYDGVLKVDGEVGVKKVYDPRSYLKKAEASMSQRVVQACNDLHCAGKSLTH
GDH-TPI counter – inhibits GDH-TPI coupling enzymes, artifact for Mtb FBA screen | GDH-TPI coupled enzyme counterscreen, NADH absorbance | inhibition, % at 4.8 µM | 360,000 tested, 1.2% active; in the data active = inhibition above about 30%
PrP 5UTR inh – inhibition of PrP 5' UTR reporter expression. cell-based PrP 5' UTR mRNA reporter, plate reader. inhibition, % (test concentration not listed). 340,000 tested, 0.35% active. AID 488862; in the data active = inhibition above about 52%
Mtb hypoxia rep – reduces hypoxia-regulated biosensor signal in M. tuberculosis | M. tuberculosis hypoxia-regulated fluorescent reporter, fluorescence | 300,000 tested, 0.1% active | fluorescence inhibition, % (no concentration beside the values); in the data active = fluorescence inhibition mostly above about 23%, no sharp cut-off; inactive = mostly below about 17%
PrPC TRFRET – cell surface PrPC inhibition, primary TR-FRET screen | TR-FRET read-out | inhibition, % at 13.8 µM | 370,000 tested, 0.43% active; in the data active = inhibition above about 24%
Numbers stand for hits; – = inactive; · = not tested or not shown; + = active, no number. Hits are enriched below; roughly 3.8% of the tested compounds scored in any of these assays.

SMILES	Yp Topo-I inh	FBA Mtb inh	GDH-TPI counter	PrP 5UTR inh	Mtb hypoxia rep	PrPC TRFRET
NC1=NC(=O)C(=Cc2ccccc2)S1	–	–	31.0	–	·	–
COc1cc(OC)cc(C(=O)N2CCN(Cc3cccc(F)c3)CC2)c1	–	–	–	–	–	–
Cc1ccc(NC(=O)Cn2cnc3c(oc4nc5c(cc43)COC(C)(C)C5)c2=O)cc1	–	–	–	–	–	–
O=C(c1ccc(O)c(Br)c1)c1cc(Br)ccc1O	–	–	35	–	–	–
N#CC1(NC(=O)COC(=O)c2ccc(Cl)nc2)CCCCC1	–	–	–	–	–	–
COc1ccc(-c2ccc(C(=O)NCc3ccccc3)c3occc23)c(C)c1	–	–	–	·	·	–
COC(=O)c1c(C#N)c(N)nc2c1CCCC2	–	125	–	–	–	–
Cc1c(C(=O)/C=C/N(C)C)nnn1-c1ccc(Cl)cc1C#N	–	–	46.0	–	–	–
O=C1C2C(c3cccc(C=Cc4ccccc4)c3)CC=CC2C(c2ccc(C(F)(F)F)cc2)N1Cc1ccccc1 (stereo not drawn)	·	·	·	·	–	·
CC(C)NC(=O)N(C)CC1Oc2c(NC(=O)c3ccc(-c4nccs4)cc3)cccc2C(=O)N(C(C)CO)CC1C (stereo not drawn)	·	·	·	·	–	·
CCCCCCN1C[C@@H](n2cc(-c3ccc(F)cc3)nn2)[C@H](O)C[C@@H]1c1ccc(OC)cc1	65	–	–	·	·	–
Cn1cccc1C=Nn1cnnc1	·	·	·	·	–	·
CCN1C(=O)C2C(c3ccc(-c4cc(C(C)=O)cs4)cc3)N3CCC[C@@]3(C(=O)OC)C2C1=O (stereo partly drawn)	·	·	·	·	–	·
C=CCSC1=NC(=O)/C(=C/c2cccs2)S1	–	–	–	–	–	–
COc1ccc(-c2cc3nc(CCl)[nH]c(=O)c3s2)cc1	–	160	–	–	·	–
Cc1ccc(NC(=O)CSCC(=O)OCc2cc(=O)oc3cc(O)ccc23)c(C)c1	–	118.5	–	–	–	–
COc1cccc2[nH]c3c(=O)[nH]cnc3c12	–	133	–	–	–	–
O=C(N/N=C1\CCCc2c1[nH]c1ccc(Cl)cc21)c1ccncc1	–	–	41	–	·	–
O=c1nccc(N/N=C/c2ccccc2O)[nH]1	–	–	38.2	–	·	–
COc1ccccc1N1CCN(C(c2cc3ccc(C)cc3[nH]c2=O)c2nnnn2C2CCCC2)CC1 (stereo not drawn)	–	–	34	–	–	–
COc1ccc(-c2n[nH]c(=S)n2-c2ccc(Br)cc2)cc1OC	–	–	–	–	–	–
O=C(NNS(=O)(=O)c1ccc(F)cc1)c1ccccc1	–	146.7	–	–	–	–
CC(C=Cc1ccc2c(c1)OCO2)=NNC(=O)c1cccnc1	·	·	·	·	–	·
COCC(=O)Nc1ccc(-c2cn3cccnc3n2)cc1	–	+	–	–	–	–
COc1ccccc1NS(=O)(=O)c1cccc(C(=O)NN=Cc2c(CO)cnc(C)c2O)c1	·	·	·	·	–	·
SMILES	Yp Topo-I inh	FBA Mtb inh	GDH-TPI counter	PrP 5UTR inh	Mtb hypoxia rep	PrPC TRFRET
COc1cc2c(cc1OC)-c1cc(N3CCCc4ccccc43)nc(=O)n1CC2	–	–	–	–	–	–
C=CCn1c(-c2ccccc2)nc(=S)c2c1CC(C)(C)OC2	–	–	34.9	–	–	–
Cn1c(C(=O)NCCCN2CCOCC2)cc2c(=O)n(C)c3ccccc3c21	–	–	–	–	·	–
CC(C)CC(NC(=O)c1[nH]cnc1C(=O)NC(Cc1ccccc1)C(=O)OC(C)(C)C)C(=O)OCc1ccccc1 (stereo not drawn)	·	·	·	·	–	·
COc1ccc2c(Cl)c(C(=O)N/N=C/c3ccc4c(c3)OCO4)sc2c1	–	–	46.8	–	·	–
COc1ccc(C=NNC(=O)c2cc(O)c(O)c(O)c2)cc1COc1ccc(C(=O)OCC(C)C)cc1	·	·	·	·	–	·
CCOC(=O)c1sc2ncnc(N3CCN(c4ccc(OC)cc4)CC3)c2c1C	–	–	–	–	–	–
Cc1c(C(=O)O)cccc1-n1c(C)cc(/C=N/NC(=O)c2cc3ccccc3o2)c1C	–	–	39.4	–	·	–
Cc1c(CC(=O)N2CCN(C(=O)C3COc4ccccc4O3)CC2)c(=O)oc2cc(O)cc(O)c12 (stereo not drawn)	–	177.2	–	–	–	–
COc1ccccc1C(=O)Oc1ccc2ccc(=O)oc2c1	–	117	–	–	–	–
Cc1c(CC(=O)N2CCN(C(=O)C3COc4ccccc4O3)CC2)c(=O)oc2cc(O)ccc12 (stereo not drawn)	–	+	–	–	–	–
CC1C[N+](=C2C=C(N3CCOCC3)CC(C)(C)C2)CC(C)O1 (stereo not drawn)	–	–	61.4	–	–	–
COc1cccc(-c2nn(C)c3sc(C(=O)NCc4ccco4)cc23)c1	–	48	–	–	·	–
COC(=O)Nc1ccc(C)cc1NC(=O)OC	–	–	–	–	–	–
C=CCNC(=S)NN=Cc1cccc([N+](=O)[O-])c1	·	·	·	·	–	·
Cc1c(C)n(Cc2ccccc2)c2ncnc(NCCCO)c12	–	–	–	–	–	–
Cc1[nH]c2ccccc2c1/C=N/NC(N)=S	–	–	37.0	–	·	–
O=C1NC(=S)N/C1=C/c1cccc([N+](=O)[O-])c1	–	–	–	–	–	–
COc1ccc(CCNc2cc(C)nc3c(-c4ccccc4)cnn23)cc1OC	–	–	–	–	–	–
CN(CC(=O)Nc1c(Cl)cccc1Cl)C(=O)c1cc(-c2cccs2)nn1-c1ccccc1	–	–	–	–	·	–
CC1=CC(C)C(C=NN=C(N)N)C(C)C1 (stereo not drawn)	·	·	·	·	–	·
CCOC(=O)c1sc2nc(CC(=O)OC)nc(NCc3ccco3)c2c1C	–	–	–	–	·	–
Cc1ccc(CNC(=O)Cc2cccs2)cc1	–	–	–	–	·	–
CCN(CC)c1ccc(C=NNC(=O)c2cc(C)nc3ccccc23)cc1	·	·	·	·	–	·
CCC(=O)N1CCN(c2ccc(NC(=O)c3cc4ccccc4o3)cc2Cl)CC1	–	–	–	–	·	32
SMILES	Yp Topo-I inh	FBA Mtb inh	GDH-TPI counter	PrP 5UTR inh	Mtb hypoxia rep	PrPC TRFRET
CSc1cc(-c2ccccc2)[nH]c(=O)c1C#N	–	34.2	–	–	–	–
COc1cc(C(=O)N2CCN(C(=O)C3CCCO3)CC2)cc(OC)c1OC (stereo not drawn)	–	–	–	–	–	–
CC(C)CN(C(=O)COc1ccc2ccc(=O)oc2c1)C1CCS(=O)(=O)C1 (stereo not drawn)	–	–	–	–	–	–
N=C1c2c(cc(=O)n3c2[nH]c2ccccc23)CN1CCN1CCOCC1	–	+	–	–	–	–
COCCCN=Cc1c(O)[nH]c(=S)[nH]c1=O	–	–	32.7	–	·	–
c1ccc(-c2nc(-c3ccccn3)no2)cc1	–	–	–	–	–	–
CC(=O)Oc1cc2oc(=O)cc(C)c2cc1OC(C)=O	–	173.4	–	–	–	–
